# WRN inhibitor – inhibitors of human WRN helicase. WRN helicase unwinding, fluorescent forked duplex, kinetic. Potency, µM (series often up to 114 µM), actives largely listed as inhibitors. hit rate 0.46% among 360,000; further: nearly all actives have a fitted effect of over 55% in size
#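 Kinetic fluorescence helicase assay: unwinding of a quenched forked DNA duplex (100 nM final) with 2 mM ATP final raises red fluorescence (525/598 nm). Compounds sat 15 min at room temperature with 20 nM WRN beforehand.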
# Pol eta inh – DNA polymerase eta (human) inhibition | Q9Y253 | recombinant Pol eta, fluorescent DNA replication assay | Potency, µM (highest dose often 114 µM), hits mostly inhibitors | hit rate 1.2% among 390,000
#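 Pol eta at 10 nM preincubated with compounds 15 min at room temperature; reaction started with fluorescent substrate (50 nM final) and read kinetically at 0 and 10 min.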
# Pol iota inh – inhibitors of human DNA polymerase iota. Potency, µM (highest dose often 115 µM), most hits filed as inhibitors. Pol iota fluorescent replication assay, 10 min. hit rate 1% among 390,000
# Target sequence (Q9UNA4 whole entry, looked up): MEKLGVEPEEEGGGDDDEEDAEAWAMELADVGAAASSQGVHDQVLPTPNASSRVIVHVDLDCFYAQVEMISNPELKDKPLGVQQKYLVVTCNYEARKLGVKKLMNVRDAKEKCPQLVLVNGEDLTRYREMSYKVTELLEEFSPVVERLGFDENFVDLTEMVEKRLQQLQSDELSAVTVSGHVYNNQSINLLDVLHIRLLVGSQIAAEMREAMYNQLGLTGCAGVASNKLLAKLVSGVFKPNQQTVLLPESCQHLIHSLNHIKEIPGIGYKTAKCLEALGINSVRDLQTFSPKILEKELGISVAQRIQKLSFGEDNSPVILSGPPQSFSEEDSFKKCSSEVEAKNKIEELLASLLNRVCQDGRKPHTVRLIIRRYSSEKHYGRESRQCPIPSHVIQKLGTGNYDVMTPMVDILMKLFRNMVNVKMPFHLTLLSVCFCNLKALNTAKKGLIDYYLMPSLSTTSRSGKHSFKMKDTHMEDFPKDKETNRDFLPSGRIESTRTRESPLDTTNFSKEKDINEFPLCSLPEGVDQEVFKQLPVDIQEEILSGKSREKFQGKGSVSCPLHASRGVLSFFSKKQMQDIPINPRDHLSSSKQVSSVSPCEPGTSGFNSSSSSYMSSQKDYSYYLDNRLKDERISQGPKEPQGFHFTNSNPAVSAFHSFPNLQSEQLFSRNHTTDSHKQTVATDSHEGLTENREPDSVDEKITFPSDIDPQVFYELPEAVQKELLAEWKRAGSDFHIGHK
#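 Fluorescent replication assay read twice, at 0 min and 10 min after adding 50 nM (final) substrate. Enzyme (10 nM) and compounds were first incubated 15 min at room temperature; enzyme-free buffer wells were negative controls.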
# FEN1 inhibitor – human FEN1 inhibition; P39748; Recombinant FEN1 flap cleavage, fluorescence, 15 min; Potency, µM (series often up to 114 µM), actives largely listed as inhibitors; hit rate 0.35% among 390,000; AID 588795; further: nearly all actives have a fitted effect of over 65% in size
#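 Quantitative HTS format: each compound was titrated, incubated with 10 nM nuclease for 15 min at room temperature, then challenged with flap substrate at 50 nM final. Signal change over 15 min gave concentration–effect curves.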
# Pol kappa inh – inhibitors of human DNA polymerase kappa. Q9UBT6. purified Pol kappa, fluorescent DNA synthesis assay, 10 min. Potency, µM (titrated, usually from 107 µM), most hits filed as inhibitors. hit rate 0.53% among 400,000
#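 Readout: fluorescence, taken kinetically at 0 and 10 min. Conditions: 10 nM Pol kappa, 15 min RT compound preincubation, 50 nM substrate final. Controls: enzyme-free buffer wells.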
# POLB inh – blocks human DNA polymerase beta activity | AID 485314 | P06746 | Potency, µM (titrated, usually from 114 µM), hits mostly inhibitors | hit rate 1.3% among 340,000 | Pol beta primer extension/strand displacement, fluorescence kinetic
#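 Pol beta (10 nM) was preincubated with compound for 15 min at room temperature. The reaction was then started with 50 nM substrate and read immediately and after a further 10 min at room temperature.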
# A number is an active result; i = inactive; ? = inconclusive; nt = not tested or not shown; ! = a repeat was not active; [ ] = remark or other dose. A selection: hits, their analogues and other compounds. The true share with any hit is near 2.4%. The call rests on the fitted dose curve; in most records, active means well fitted curve in the direction sought with a large enough effect; inconclusive means small, poorly fitted or top-dose-only effect, or another doubt; inactive means no such curve, though single readings can be large; an effect the other way counts as inactive or inconclusive.
SMILES,WRN inhibitor,Pol eta inh,Pol iota inh,FEN1 inhibitor,Pol kappa inh,POLB inh
COc1ccc(-c2cc(C3C4C=CCC(C)C4C(=O)N3Cc3ccccc3)ccc2F)cc1OC (configuration not stated),nt,nt,i,i,i,nt
COc1ccc([C@]23Cc4cc(OC)c(OC)cc4C(O2)c2c(cc(C)oc2=O)O3)cc1,nt,nt,nt,nt,nt,i[22.9 µM]
CS(=O)(=O)c1ccccc1NC(=O)COc1ccccc1C(=O)Nc1ccccc1,nt,nt,?,i,i,nt
O=C(COc1cccnc1[N+](=O)[O-])c1ccc(Cl)s1,?,45µM,11µM,?,79µM,32µM
COC(=O)c1cc(=O)c(O)c2c(O)c(O)ccc2c1,nt,nt,nt,nt,1.1µM,nt
O=c1[nH]c2cc(F)ccc2c2ccc(F)cc12,i,20µM,?,i,i,nt
Cc1ccc(NC2=CC(=O)c3sc(C)nc3C2=O)cc1,nt,nt,nt,nt,i,nt
O=C(CSc1ccc(-c2ccco2)nn1)c1ccccc1,?,i,50.1µM,i,?,11.2µM
Cc1ccc(S(=O)(=O)N2CCOCC2)cc1NC(=O)CSc1nc2ccccc2c(=O)n1Cc1ccccc1,i,i,i,i,i,i
COc1ccc(NC(=O)c2cc(OCCCN(C)C)nn2Cc2ccccc2)cc1,nt,nt,nt,nt,i,nt
CSc1nc(N(CCO)CCO)c2sc3nc(-c4ccco4)c4c(c3c2n1)CCC4,13µM,1.1µM,1.8µM,?,10µM,1.8µM
CCOC(=O)c1c(C)[nH]c(C)c1S(=O)(=O)N(C)CC(=O)Nc1ccccc1F,i[11.6 µM],i,50µM,i,45µM,i
COc1ccc2c(C)cc(SCC(=O)c3ccc4c(c3)OCO4)nc2c1,i,i,i,i,i,50µM
O=C(NCc1cccs1)C1CC(c2ccc(Cl)cc2)=NO1 (configuration not stated),i,i,i,i,i,i
CSC1=NC(=O)/C(=C\c2cccc3ccccc23)S1,?,i,i,i,i,50µM
CC(/C=C/C1[C@H](C)C[C@H](O[C@@H]2O[C@H](CO)[C@@H](O)[C@H](O)[C@H]2O)CC1(C)C)O[C@H]1O[C@H](CO)[C@@H](O)[C@H](O)[C@H]1O (some centres not stated),i,i,i,i,i,nt
Cc1ccc(/C=N/n2c(-c3ccccn3)n[nH]c2=S)o1,i,i,50.1µM,i,i,i
O=S1(=O)N=C(SCCO)c2ccccc21,i,i,i,i,i,i
C=C1C=C(C(F)F)n2ncc(C(=O)NCc3ccccc3)c2N1,nt,nt,i,i,i,nt
Cc1cccc(-c2[nH]c(C(C)(C)C)nc2-c2ccc3nccnc3c2)n1,nt,nt,nt,nt,i,nt
CO[C@@]1(NC(=O)CSCC#N)C(=O)N2C(C(=O)O)=C(CSc3nnnn3C)CSC21 (some centres not stated),nt,nt,nt,nt,i,nt
O=c1[nH]c2ccc(Br)cc2o1,i,i,i,i,i,nt
CO/N=C(/C(=O)N[C@@H]1C(=O)N2C(C(=O)O)=CCS[C@H]12)c1csc(N)n1,nt,nt,nt,nt,i[19.4 µM],nt
C[n+]1ccnc2ccccc21,nt,nt,i,i,i,nt
CCc1nc(SCC(=O)Nc2nccs2)c2oc3ccccc3c2n1,?,?,32µM,i,i,16µM
SMILES,WRN inhibitor,Pol eta inh,Pol iota inh,FEN1 inhibitor,Pol kappa inh,POLB inh
O=C(OCc1cc(=O)n2c(n1)sc1ccccc12)c1cccc(O)c1,?,?,45µM,i,50µM,22µM
Cc1cccc(C(=O)Nc2nnc(S(=O)(=O)N3CCC(C)CC3)s2)c1,i,79µM!,i,i,i,i
CCCC(=O)Nc1ccccc1OCc1cc(=O)n2cc(C)ccc2n1,nt,i,i,i,i,i
C(=C\c1ccco1)/C=N/n1cnnc1,i,i,39.8µM,i,?,i
COc1ccc(C2N3CC4(C)CN2CC(c2ccccc2)(C3)C4=O)cc1 (configuration not stated),nt,i,i,i,i,i
O=C(O)/C(=C\c1ccccc1Cl)c1ccc(S(=O)(=O)N2CCCCC2)s1,i,50.1µM,?,i,i,?
O=C(/C=C/c1ccc(Cl)cc1)c1cccnc1,?,i,?,i,i,i
Cc1ccccc1NC(=O)CCS(=O)(=O)c1ccc(Br)s1,i,?,?,i,?,35.5µM
Cc1ccc(-c2nc(-c3cc4cccc(OCc5cccc(F)c5)c4oc3=O)no2)cc1,nt,35µM,i,i,i,35µM
O=C1C=CC2(O[C@H](c3ccccc3)[C@@H](c3ccccc3)O2)[C@H](Sc2ccccc2O)C1,11µM,?,22µM,i,i,nt
O=C(Cc1cccs1)Nc1nnc(-c2ccncc2)s1,i,i,63µM,i,i,?
CC(=O)NCCNc1ncncc1-c1ccc(N(C)C)cc1,nt,nt,nt,nt,i,nt
COC(=O)CCC(=O)OC1(C)C(=O)C=C2C=C(C3CC3)N(Cc3ccco3)C=C2C1=O (configuration not stated),i,i,i,i,i,i
COc1cc(-c2nc(Cn3nnc(C(=O)Nc4ccc(C)cc4C)c3C)c(C)o2)cc(OC)c1OC,nt,i,i,i,i,i
COc1cc2cc(Oc3ccc4ccc(=O)oc4c3)c(=O)oc2cc1OC(=O)C=C(C)C,nt,nt,nt,nt,nt,14.1µM
COc1cc2nc(NC3CCN(C)CC3)nc(NC3CCN(C)CC3)c2cc1OC,nt,nt,i,45µM,i,nt
O=C(Nc1ccc2c(c1)C(=O)NC2=O)c1ccccc1,i,i,i,i,i,i
Cc1ccc(N2CC(C(=O)N3CCN(c4ccccn4)CC3)CC2=O)cc1 (configuration not stated),i[11.6 µM],50µM,?,i,?,nt
Cc1cc(C(=O)N/N=C/c2cc(N=Nc3ccccc3)ccc2O)n[nH]1,i,i,i,i,i,25µM
O=C1C=CC(=O)N1CCCCCCN1C(=O)C=CC1=O,20µM,?,i,i,i,i
Nc1ccc(S(=O)(=O)Nc2nc3ccccc3o2)cc1,i[11.6 µM],44.7µM,?,i,?,79.4µM
Cc1ccc(-c2cc(C(=O)O)c3cc(Br)ccc3n2)s1,i,i,i,i,i,i
COc1cccc(NC(=O)COC(=O)c2ccc3c(c2)OCO3)c1,i,i,i,i,i,nt
Cc1nc2cc(NC(=O)NCCC3=CCCCC3)ccc2o1,i,i,89µM,i,i,i
O=c1ccsn1Cc1ccccc1,50µM,i,25µM,56µM,i,i
O=c1c2ccccc2nc2n1CCCCC2,i,i,i,i,i,i
COc1ccc(CN2[C@@H](CC(=O)O)c3ccc(/C=C/C(=O)O)cc3S2(=O)=O)cc1,nt,nt,50µM,i,35µM,nt
